Results as given in ChEMBL document CHEMBL4888484, “Replenishing the malaria drug discovery pipeline: Screening and hit evaluation of the MMV Hit Generation Library 1 (HGL1) against asexual blood stage Plasmodium falciparum ,using a nano luciferase reporter read-out” (2022).
In all, about 4,800 compounds went through this assay and about 410 (8.5%) showed an effect of 50% or more. This is one part of a sample in which strong results are shown more often than they occur.

system: Plasmodium falciparum; assay: Confirmatory screen in NF54 pLDH assay, in single point, at 2uM, 72h; type: functional, Erythrocyte; conditions: timepoint 72 hour

SMILES	% Inhibition [%]
CCCS(=O)(=O)NC[C@H]1C[C@@H]2CCN1C[C@@H]2c1cc(C(CC)CC)nc(-c2ccncc2)n1	25
Cc1ccc(C2CC(c3cccnc3)Nc3ncnn32)cc1 (centres undefined)	7
CC(=O)N(C1CCN(Cc2ccccc2)CC1)C1(C(=O)Nc2ccc3[nH]ccc3c2)CCN(C)CC1	101
CN1CC2(CN(Cc3cnc4ccc(Cl)cn34)C2)OC1=O	6
Cc1cc(C(=O)NC2CC(C)n3ccnc32)nn1C(C)C (centres undefined)	70
O[C@@]1(Cc2ccccc2)CN2CCC1CC2	3
CN1CC2CN(Cc3ccccc3)CC(C1)C2=O	-5
Clc1ccc(C2CC(c3cccnc3)Nc3ncnn32)cc1 (centres undefined)	-11
CN(C)C(=O)Oc1cccc2ccc(CN3CCC(N4CCN(c5ccc(C(F)(F)F)cn5)CC4)CC3)nc12	5
c1cc(N2CC[C@@]3(CCCNC3)C2)c2sccc2n1	98
CCC(CC)c1cc([C@H]2CN3CC[C@H]2C[C@@H]3CNS(=O)(=O)Cc2ccccc2)nc(-c2ccncc2)n1	60
CNCCc1cc(OC)c(OC)c2c1ccc1cc(OC)c(OC)cc12	7
Cc1c(C(=O)N2CCC3(CC2)OCCO3)oc2ccc3c(c12)[C@@H](O)CC1(CCCCC1)O3	10
CN1CCC2(CC1)CNc1ccccc12	0
O=C(Cc1noc2ccccc12)N1CC2CCCC(C1)N2	11
CC(CCc1ccccc1)N1C(=O)NC(=O)C2(Cc3c(ccc4ccccc34)N(C)C2)C1=O (centres undefined)	6
Cc1ccc(Cl)c(NC(=O)N2CCC[C@H](c3n[nH]c(=O)o3)C2)c1	2
O=S(=O)(NC12CCCC1CNC2)c1onc(C2CC2)c1Cl (centres undefined)	97
CCn1cnc2c(N3C4CCC3C(C(=O)OC(C)(C)C)C4)ncnc21 (centres undefined)	-8
C[C@@H]1N=C(c2ccccc2)c2cc(Cl)ccc2N(CC(=O)Nc2cccc(C(F)(F)F)c2)C1=O	11
CCC(CC)c1cc([C@H]2CN3CC[C@H]2C[C@@H]3CNC(=O)Cc2cccs2)nc(-c2ccncc2)n1	7
O=C1NC(=O)C2(Cc3cc(C(F)(F)F)ccc3N3CCCCC32)C(=O)N1c1ccccc1 (centres undefined)	-21

SMILES	% Inhibition [%]
Cc1ccccc1[C@H](C)NC1=NCCO1	6
CN1CCc2nc3ccc(F)cc3c(C(N)=O)c2C1	-10
CC(C)(C)CC(C)(C)NCc1cccnc1	-1
O=C(NCc1ccc(Br)cn1)[C@H]1NCC12CCCC2	4
O=C(c1ccccc1)c1cc(Cl)ccc1NC(=O)[C@H]1CC(=O)N(c2ccc(F)cc2)C1	96
COC(=O)c1cc(OC)cc2[nH]c(=O)oc12	-17
Cc1cc(=O)c(OCC(=O)N2CCN([C@@H](c3ccccc3)c3ccc(Cl)cc3)CC2)c[nH]1	74
COCCn1ccc(C(=O)N[C@H]2CCc3nc(C(C)C)nn3C2)n1	1
COc1ccc(N2C[C@H]2c2ccncc2)cc1	12
CN(C)c1ccccc1NS(=O)(=O)c1c(Br)cc2[nH]c(=O)oc2c1Cl	2
COC(=O)CNc1cc(C)c([C@@](O)(C(=O)OC)C(F)(F)F)cc1OC	6
O=C1CCN(C(=O)c2ccc(F)c(Cl)c2)CC1	13
C=CCCC(CN1C[C@H]2CC=CC[C@H]2C1)Oc1ncc(F)cn1 (some centres undefined)	64
CN1CCC(N(C)C2CCCCC2N(C)C(=O)Cc2ccc(O)cc2)CC1 (centres undefined)	4
COc1cnc(C(F)(F)F)nc1N1CCNCC1	9
C[C@@H](Cc1ccc(O)cc1)NCc1cc[nH]n1	12
CCC(CC)c1cc([C@H]2CN3CC[C@H]2C[C@@H]3CO)nc(-c2ccncc2)n1	24
O=C(NC[C@H]1C[C@@H]2CC[N@]1C[C@@H]2CN1CCC(Cc2ccccc2)CC1)Nc1ccccc1	27
COC(=O)COc1ccc(C#N)c(Cl)c1	1
CN(C)[C@@H](Cn1c(=O)[nH]c2ccccc2c1=O)c1ccco1	-13
COc1cc(OCC(=O)N2CCN([C@@H](C)Cc3ccccc3)CC2)cc(OC)c1OC	3
C=CC1CN2CCC1CC2C12Nc3ccccc3C1(O)CCO2 (centres undefined)	-15

SMILES	% Inhibition [%]
COc1ccc(-c2csc(-n3cc(C4=CCN(CCO)CC4)cn3)n2)cc1	40
CCN(CC)C(=O)Oc1cc2nnnn2nc1-c1ccccc1	6
O=C(Cc1cnc2ccccn12)N1C[C@H]2CC[C@@H](C1)N(Cc1ccccn1)C2	20
O=C1CCN(C(=O)c2ccc(Cl)c(Cl)c2)CC1	12
CCCC(=O)N(C(=O)CCC)c1ccc2[nH]c(=O)oc2c1	-1
O=C1NC(=O)C2(Cc3cccc(F)c3N3CCC(c4ccccc4)CC32)C(=O)N1c1ccccc1 (centres undefined)	-18
Cn1cc(Br)cc1C(=O)C(Cl)(Cl)Cl	-6
CC(C)(C)NC(=O)C1CC2CCCCC2CN1 (centres undefined)	2
COc1ccc(CCN2C(=O)NC(=O)[C@@]3(Cc4c(ccc5ccccc45)N(C)C3)C2=O)cc1OC	6
CCN1C[C@]2(COC)CC[C@H](OC)[C@@]34C5C[C@@H]6[C@@H](OC)C[C@@](O)(C5[C@H]6OC(=O)c5ccccc5)[C@@H](CC23)C14 (some centres undefined)	13
CC(C)N1C(=O)NC(=O)C2(Cc3ccccc3N3CCN(Cc4ccccc4)CC32)C1=O (centres undefined)	19
CCOc1ccccc1NC(=O)c1cn(Cc2ccc(N)cc2)cn1	6
c1ccc2c(CCNC3(c4nnnn4C4CCCCC4)CCCCC3)c[nH]c2c1	16
CC1CNCC(C)N1Cc1csc(C2CC2)n1 (centres undefined)	-9
CN1CC[C@]2(CCN(c3ccnc4ccsc34)C2)C1	97
O=c1[nH]c2cc(NS(=O)(=O)c3ccc(C4CCCCC4)cc3)ccc2o1	-14
CCc1nsc(N2CCC3CCC(C2)N3C)n1 (centres undefined)	-12
C=CCN(C)C[C@H]1CN2CC[C@H]1C[C@@H]2CNC(=O)Nc1ccc(OC(F)(F)F)cc1	17
Cc1ccc(CN2CC(=O)N(C)CC23CCCCC3)nc1	-19
O=C(N1CCN(C(c2ccccc2)c2ccccc2)CC1)C(O)(c1ccccc1)c1ccccc1	-14
